# Screening data: PubChem BioAssay, The Scripps Research Institute Molecular Screening Center
# UHRF1 MBD2 ctr = UHRF1 methyl-DNA binding inhibition. Q96T88. UHRF1 binding to methylated oligo, TR-FRET. inhibition, % at 4.4 µM. 370,000 compounds, 0.75% hits. AID 687016; in the data active means inhibition above about 21%;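 further: UHRF1 SRA domain binding a hemimethylated CpG hairpin DNA probe; 0% = median of test compound wells and 100% = reference inhibitor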
# LEDGF integ inh = blocks HIV-1 LEDGF/p75-dependent DNA integration | 370,000 compounds, 0.64% hits | inhibition, % at 3.7 µM | TR-FRET IN-LEDGF/p75 DNA integration, Eu/Cy5;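 active means inhibition above the screen-wide mean plus 3 SD, cut at about 13% in these data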;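 further: signal is the Cy5 over europium emission ratio at 671 and 618 nm; 0% = plate median of compound wells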
# ABHD5-PLIN5 inh = inhibitors of human ABHD5-perilipin-5 interaction; Q00G26+Q8WTS1; Split G. princeps luciferase complementation, luminescence, 4 h; inhibition, % at 4 µM; 360,000 compounds, 0.78% hits;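 active means inhibition above the mean inhibition across every tested compound plus 3 SD, cut at about 22% in these data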;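 further: 0% = DMSO only wells and the 100% control is not disclosed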
# rCAG RNA binder = r(CAG) repeat RNA binding | TO-PRO-1 dye displacement fluorescence | inhibition, % at 3 µM | 370,000 compounds, 1.3% hits;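 active means inhibition above the plate cutoff, the mean of all test compounds on that plate plus 3 SD, cut at about 35% in these data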;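 further: 0% = DMSO alone and 100% = 100 µM mitoxantrone as full dye displacement; higher means more dye released from RNA so lower well fluorescence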
# MBD2 DNA inh = blocks human MBD2 binding to methylated DNA; Q9UBB5; TR-FRET, MBD2 binding to methylated oligonucleotide; inhibition, % at 4.4 µM; 370,000 compounds, 0.31% hits; AID 686964; in the data active means inhibition above about 13%
# Target sequence (Q9UBB5 whole entry, looked up): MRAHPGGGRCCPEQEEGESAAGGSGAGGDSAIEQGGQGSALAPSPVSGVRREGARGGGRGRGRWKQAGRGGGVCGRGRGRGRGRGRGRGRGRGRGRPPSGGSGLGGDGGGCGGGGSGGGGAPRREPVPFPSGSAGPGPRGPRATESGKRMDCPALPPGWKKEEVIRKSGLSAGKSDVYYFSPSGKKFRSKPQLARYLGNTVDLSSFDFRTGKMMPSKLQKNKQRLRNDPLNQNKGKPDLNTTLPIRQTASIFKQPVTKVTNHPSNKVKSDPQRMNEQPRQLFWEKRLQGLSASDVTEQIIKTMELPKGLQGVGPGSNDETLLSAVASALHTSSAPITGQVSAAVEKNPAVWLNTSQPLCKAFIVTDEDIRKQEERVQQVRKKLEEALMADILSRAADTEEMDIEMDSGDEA
# PRMT1 inh = inhibitors of human PRMT1; Q99873; recombinant PRMT1, activity-based probe fluorescence polarization; inhibition, % at 2.79 µM; 370,000 compounds, 1.3% hits;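 active means inhibition above about 21% made by adding two undisclosed values, limit read from the data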
# rCAG binder conf = r(CAG) RNA repeat binding, confirmation | shares compounds with rCAG RNA binder | TO-PRO-1 dye displacement fluorescence | inhibition, % at 3 µM | 4,300 compounds, 70% hits;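 active means inhibition above a per-plate cutoff, the mean inhibition of sample wells plus 3 SD, cut at about 35% in these data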;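 further: loss of TO-PRO-1 fluorescence as compound displaces dye from 1x1 AA loop RNA; 0% = DMSO only wells and 100% = 100 µM mitoxantrone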
# DNA CAG counter = disrupts DNA CAG TO-PRO-1 complex, flagging rCAG hits | shares compounds with rCAG RNA binder | d(CAG) DNA oligo TO-PRO-1 dye displacement, fluorescence | inhibition, % at 3 µM | 4,300 compounds, 94% hits | AID 652068;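 active means inhibition above its plate's cutoff, the mean test-well inhibition plus 3 SD, cut at about 4.8% in these data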;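 further: 0% = DNA dye mix with DMSO and 100% = 100 µM mitoxantrone; hits displace the dye from DNA and so lower well fluorescence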
# dCAG dye DR = disrupts DNA CAG TO-PRO-1 complex in dose response; 250 compounds, 20% hits; AID 686960; IC50, µM; shares compounds with rCAG RNA binder; DNA CAG/GTC duplex TO-PRO-1 dye displacement fluorescence; in the data active means IC50 below about 10 µM
# An asterisk follows results filed as active; i = inactive; . = no result given. Hits are enriched below; roughly 4.1% of the tested compounds scored in any of these assays.
SMILES,UHRF1 MBD2 ctr,LEDGF integ inh,ABHD5-PLIN5 inh,rCAG RNA binder,MBD2 DNA inh,PRMT1 inh,rCAG binder conf,DNA CAG counter,others
O=C1N=c2ccccc2=C1c1sc(=S)n(NC(=O)c2ccccc2)c1O,-1.5,-2.3,-12.4,60.6*,-0.4,11.2,40.6*,19.7*,
CCOC(=O)c1c(NC(=O)CSc2nnc(C)c(=O)[nH]2)sc(C)c1-c1ccc(C)cc1,-0.1,2.4,-7.0,43.0*,-0.2,-6.4,78.9*,44.1*,
Cc1nonc1C(=O)N/N=C/c1ccc(O)c(O)c1,1.1,-5.6,-7.2,1.8,-1.8,3.5,.,.,
Cc1cccc(C)c1NC(=O)C(CCc1ccccc1)n1c(=O)c(-c2cc3ccccc3[nH]2)nc2ccccc21 (configuration not stated),-1.8,-2.5,4.7,19.0,-2.1,-0.7,.,.,
O=C(O)c1ccccc1Nc1cccc(OCc2ccc3ccccc3n2)c1,3.0,3.3,-7.7,70.3*,1.1,1.8,70.7*,30.9*,dCAG dye DR=i
Cc1nc(-c2ccc(S(=O)(=O)Nc3ccc(Br)cc3Cl)s2)cs1,-0.6,-14.8,-1.1,74.2*,1.6,1.4,65.5*,26.6*,
C=CCO[C@H]1CN(C(=O)OC)[C@@H]2C[C@H]1Oc1ccccc12,-1.6,-0.8,.,-1.5,1.6,-0.1,.,.,
COc1ccc(Br)cc1C(=O)Nc1ccccc1N1CCN(C(=O)c2ccccc2)CC1,0.3,-0.1,18.6,2.9,0.8,-0.8,.,.,
CCCCCOc1ccc(/C=c2\sc3nc(=O)c(-c4ccccc4)nn3c2=O)cc1OC,-0.9,0.2,1.1,19.5,3.5,2.9,.,.,
O=C(CCl)Nc1ccc(C(=O)NCC2COc3ccccc3O2)cc1 (configuration not stated),-3.4,1.6,.,4.2,-2.2,-5.5,.,.,
CCOC(=O)c1c(NC(=O)CSc2nnc(C)c(=O)[nH]2)sc2c1CCCC2,17.6,3.0,2.3,69.5*,7.6,2.2,65.6*,20.5*,
COc1ccccc1OCCCOc1cccc(/C=C2\SC(=O)NC2=O)c1,-0.6,0.5,8.2,77.7*,0.4,1.8,83.2*,51.1*,
CCOc1ccc(/C=C/C(=O)c2cc(Br)ccc(=O)c2O)cc1,-0.3,5.1,19.0,60.6*,0.1,10.2,46.7*,22.3*,
Cc1ccc(SCc2cc(=O)c3c(=O)n(-c4ccccc4)[nH]c3[nH]2)cc1,2.7,-1.5,-8.4,62.4*,-4.0,22.3*,43.3*,17.1*,
COc1ccccc1/C=C/C=C1\Oc2c(ccc(O)c2CN2CCN(CCO)CC2)C1=O,-16.2,1.9,20.7,-88.4,-12.3,11.1,.,.,
O=C(NCCC1=CCCCC1)C1CCN(S(=O)(=O)c2ccccc2[N+](=O)[O-])CC1,0.9,0.5,.,3.4,-1.4,-2.1,.,.,
Cc1nc(C)c(-c2csc(Nc3ccc(O)c(C(=O)O)c3)n2)s1,-0.5,-8.2,-4.8,34.7*,-9.2,1.6,28.8,6.2*,
Cc1ccc(N2C(=O)[C@@H]3[C@H](C2=O)[C@H]2C=CC=NN2[C@@H]3C(=O)Nc2ccccc2)cc1,-0.1,-0.8,6.1,17.6,-3.4,2.0,.,.,
Oc1c(Cl)cc(Cl)cc1/C=C/c1ccc2cccc(O)c2n1,-4.3,-3.6,-1.6,40.7*,-0.2,0.3,56.1*,21.1*,
COc1ccc([C@@H]2CC=C(C(=O)O)[C@H](c3ccc(C)cc3)N2S(=O)(=O)c2ccc(C)cc2)cc1OC,3.2,0.7,5.6,39.8*,-3.7,6.1,36.5*,7.8*,
Cc1ccc(Cl)cc1NC(=O)c1cc(NC(=O)CCCC(=O)O)ccc1N1CCCCC1,-2.0,-2.2,3.3,51.1*,5.3,-0.9,55.8*,18.2*,
COc1ccc2nc(NC(=O)c3ccc(NS(=O)(=O)c4cccs4)cc3)sc2c1,3.3,-1.2,1.9,64.8*,5.2,5.0,66.4*,29.1*,
CCS(=O)(=O)c1ccc2oc(SCC(=O)Nc3ccc(OC)cc3OC)nc2c1,1.8,2.0,-1.5,4.0,-0.5,3.8,.,.,
O=C([C@@H]1C[C@H]1c1ccccc1)N1CCC(Oc2cccnc2)CC1,0.3,4.3,.,-2.9,-1.4,-10.9,.,.,
O=C1NC(=O)C2(CCCc3ccc(N(CCO)CCO)cc32)N1 (configuration not stated),0.6,-6.1,.,-0.1,3.4,3.2,.,.,
SMILES,UHRF1 MBD2 ctr,LEDGF integ inh,ABHD5-PLIN5 inh,rCAG RNA binder,MBD2 DNA inh,PRMT1 inh,rCAG binder conf,DNA CAG counter,others
CNc1ccc(/C=C(\CCC(=O)O)c2nc3ccccc3s2)cc1[N+](=O)[O-],-8.3,1.9,3.5,77.7*,-9.2,4.8,82.0*,38.8*,
Cc1ccc(C)c(-c2cc(C(=O)NNC(=S)NCC(C)C)c3ccccc3n2)c1,-5.7,-13.2,-11.4,44.7*,0.3,-0.6,67.1*,24.1*,dCAG dye DR=>29.9
Cc1cc(C)c(NC(=O)COC(=O)c2cccc3c2C(=O)c2ccccc2C3=O)c(C)c1,0.7,-2.1,0.8,8.5,0.4,1.1,.,.,
NC(Cc1ccc(Cl)cc1)c1csc(NC(=O)Nc2ccccc2)n1 (configuration not stated),0.1,2.7,-3.3,37.8*,4.5,-0.4,22.7,10.8*,
O=S1(=O)N[C@@H](Cc2ccccc2)COc2cc(NC3CC3)ccc21,7.9,2.6,.,2.1,3.4,-1.6,.,.,
COc1cc(-c2c(C#N)c(=O)[nH]c3c2c(C)nn3-c2ccccc2)ccc1O,2.0,-1.8,-1.2,35.5*,-2.1,0.3,29.7,6.3*,
COCCCNC(=O)C[C@H]1C[C@@]2(C(=O)OC)C(=C[C@H](C(C)C)O[C@@H]2C2CC2)N(Cc2cccc3ccccc23)C1=O,0.2,-0.5,.,4.6,4.5,-1.6,.,.,
O=S1(=O)c2ccc(N3CCSCC3)cc2Oc2ccccc2CN1Cc1cn(Cc2cccc(C(F)(F)F)c2)nn1,0.9,1.8,.,13.3,-5.9,-0.5,.,.,
CCC(C)(C)c1ccc(Oc2cccc(C(=O)O)c2)cc1,0.8,-6.5,5.9,39.4*,3.0,7.5,29.3,3.4,
